A selection: hits, their analogues and other compounds. The true share with any hit is near 12%.
BAZ2B block: blocks human BAZ2B. AlphaScreen BAZ2B-H3K14Ac peptide displacement. Potency, µM (highest dose often 114 µM), without a hit: top-dose activity change, negative = inhibition, most hits filed as inhibitors. 360,000 compounds, 4.4% hits. AID 504333; note: % is set by controls: 0 for no effect and ±100 for the full control effect; nearly all actives have a fitted effect of over 60% in size
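AlphaScreen displacement of biotin-H3(5-23)K14Ac peptide (50 nM final) from BAZ2B (50 nM final) in PBS pH 7.4, 0.01% Tween-20; complex preformed 30 min RT, then compounds (top 110 uM) 30 min RT, beads 20 min dark.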
G9a block: blocks human histone lysine methyltransferase G9a; Q96KQ7; G9a H3K9 monomethylation, AlphaScreen, 2 h; Potency, µM (doses to about 102 µM), without a hit: top-dose activity, negative = inhibition, usual class: inhibitors; 350,000 compounds, 8.8% hits; note: % is set by controls: 0 for no effect and ±100 for the full control effect; nearly all actives have a fitted effect of over 75% in size
Target sequence (Q96KQ7 913-1193 limits assumed): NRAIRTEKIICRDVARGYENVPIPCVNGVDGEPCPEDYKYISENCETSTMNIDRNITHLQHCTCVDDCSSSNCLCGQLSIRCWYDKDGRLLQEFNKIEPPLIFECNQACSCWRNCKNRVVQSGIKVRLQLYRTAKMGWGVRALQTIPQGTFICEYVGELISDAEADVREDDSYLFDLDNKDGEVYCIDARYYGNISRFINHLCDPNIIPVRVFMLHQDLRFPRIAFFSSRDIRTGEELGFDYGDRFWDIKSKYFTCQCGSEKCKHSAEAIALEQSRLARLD
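Methyltransferase reactions run at room temperature for 2 h (20 nM enzyme, 500 nM biotin-H3K9 peptide, 20 uM SAM) after a 15 min compound preincubation; product detected by AlphaScreen beads and anti-H3K9me1 antibody.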
JMJD2A Tudor inh: JMJD2A Tudor domain (human) inhibition; AlphaScreen JMJD2A-Tudor / H3K4me3 peptide binding; Potency, µM (doses to about 114 µM), for inactives: top-dose activity change, negative = inhibition, hits mostly inhibitors; 390,000 compounds, 4.4% hits; AID 504339; note: % is set by controls: 0 for no effect and ±100 for the full control effect; nearly all actives have a fitted effect of over 50% in size
Sfp PPTase inh: inhibitors of Bacillus subtilis Sfp phosphopantetheinyl transferase; Biochemical Sfp PPTase activity, qHTS; 310,000 compounds, 3.5% hits; Potency, µM, for the others: largest response in the series, negative = inhibition, most hits filed as inhibitors;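 note: the enzyme is Sfp with the accession as filed and its product quenches rhodamine fluorescence; 0% = enzyme reaction without inhibitor and -100% = no enzyme wells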
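After 15 min at room temperature with compound, 15 nM Sfp received 5 uM rhodamine-CoA plus 12.5 uM BHQ-2-ybbR (50 mM Hepes pH 7.6, 10 mM MgCl2). Rate came from the fluorescence difference over 30 min, ex 525/em 598 nm.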
HP1b chromo inh: inhibitors of HP1-beta chromodomain binding to methylated histone tails | 390,000 compounds, 0.56% hits | P83916 | Potency, µM (series often up to 114 µM), without a hit: at the top dose activity change, negative = inhibition, usual class: inhibitors | AlphaScreen HP1-beta / biotin-H3K9me3 peptide binding; note: nearly all actives have a fitted effect of over 70% in size
Target sequence (P83916 whole entry, looked up): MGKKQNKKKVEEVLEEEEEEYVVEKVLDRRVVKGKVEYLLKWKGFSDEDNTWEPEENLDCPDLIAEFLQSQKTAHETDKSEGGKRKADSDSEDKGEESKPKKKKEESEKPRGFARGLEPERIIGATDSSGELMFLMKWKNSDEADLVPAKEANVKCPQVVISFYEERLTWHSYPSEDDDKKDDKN
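AlphaScreen: HP1-beta (50 nM) preformed 30 min with biotin-H3(1-18)K9me3 peptide (50 nM) in PBS pH 7.4, 0.01% Tween-20. Compound added for 30 min at RT, then streptavidin donor/nickel chelate acceptor beads (10 ug/mL) for 30 min.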
Starred values were filed as active, the others as inactive; ? = inconclusive; · = no result shown; ! = not active in a repeat; [ ] = remark or other dose. Calls come from the whole dose curve; as a rule, active = well fitted curve in the direction sought with a large enough effect; inconclusive = small, poorly fitted or top-dose-only effect, or another doubt; inactive = no such curve, though single readings can be large; an effect the other way counts as inactive or inconclusive. Potency is the fitted concentration of half-maximal effect.

SMILES	BAZ2B block	G9a block	JMJD2A Tudor inh	Sfp PPTase inh	HP1b chromo inh
CC(C)(C)OC(=O)N1CC(O)CC1C(=O)OCC(=O)c1ccc(-c2ccccc2)cc1 (stereo not drawn)	-33%	?	?	-11%	28%
CCOP(=S)(OCC)OCCSCC	·	·	·	-10%	·
C=Cn1ccnc1P(=S)(c1c(C)nn(-c2ccccc2)c1C)c1nccn1C=C	-35%	50µM*	-23%	-3%	28%
O=C(OCC(=O)c1ccc([N+](=O)[O-])cc1)/C(=C\c1ccc(Cl)cc1)NC(=O)c1ccccc1	-18%	?	-18%	11%	16%
c1cc[n+]2c(c1)-c1cccc[n+]1CC2	·	·	·	21%	·
O=C(CN1CCOCC1)c1ccc(Br)cc1	-16%	?	79µM*	-9%	22%
CC[C@@]1(O)C(=O)OCc2c1cc1n(c2=O)Cc2cc3ccccc3nc2-1	-3%	45µM*!	-17%	10%	16%
CCOC(=O)c1cccc(N)c1	·	?	·	21%	·
Cc1ccc(N/N=C/c2c(O)n(-c3ccccc3)c(=O)[nH]c2=O)cc1	-30%	3.2µM*	-21%	-24%	-7%
CC(=O)Oc1ccc2c3c1OC1[C@@H](OC(C)=O)C=C[C@H]4[C@H](C2)N(C)CC[C@]314 (stereo partly drawn)	·	-42%[12.7 µM]	·	25%	·
COc1ccc(CNC(=O)/C=C\c2ccc3[nH]cc(CCN(C)C)c3c2)cc1	·	·	·	13%	·
C/C1=C\[C@@H](C)C/C=C/[C@H]2[C@@H]3O[C@]3(C)[C@@H](C)[C@H]3[C@H](Cc4c[nH]c5ccccc45)NC(=O)[C@]32C(=O)/C=C/C(=O)[C@@H]1O	?	-21%[59 µM]	-24%	13µM*	22%
Cn1c(=O)c2[nH]cnc2n(C)c1=O	?	3.4µM*!	-15%	56µM*!	-26%
O[C@@H](Cc1ccncc1)C(Cl)(Cl)Cl	·	·	·	4%	·
CCCCCCNc1nc(OC)nc(N2CC3CC(C2)c2cccc(=O)n2C3)n1 (stereo not drawn)	-14%	-17%	-17%	8%	26%
Nc1ccc(Oc2cccc(Oc3ccc(N)cc3)c2)cc1	40µM*	45µM*	?	12%	?
CCC(COC(=O)c1cc(OC)c(OC)c(OC)c1)(c1ccccc1)N(C)C (stereo not drawn)	-38%	-45%[2.33 µM]	50µM*!	-3%	-7%
CCOP(=S)(OCC)Oc1cc(C)oc(=O)c1	?	·	-24%	20µM*	-11%
COc1ccc(C(=O)NC(=S)N2C[C@H]3C[C@H](C2)c2cccc(=O)n2C3)cc1OC	-9%	45µM*	-35%	?	38%
COc1cccc(Cn2c(=O)oc3ccccc32)c1	11%	20%	9%	12%	42%
CN1C(=O)C(=Cc2ccccc2OCc2ccccc2Cl)C(=O)N(C)C1=O	51%	30%[59 µM]	96%	50µM*	101%
O=C(O)c1ccccc1-c1c2cc(Br)c(=O)cc-2oc2[c]([Hg])c(O)c(Br)cc12	·	0.89µM*	·	2µM*!	·
CCCc1cc(=O)oc2cc(OCC(=O)N3CCN(Cc4ccc5c(c4)OCO5)CC3)ccc12	50µM*	-36%	-32%	-2%	23%
Cn1cccc1/C=C1\C(=O)NC(=O)N(Cc2ccccc2Cl)C1=O	·	45µM*	?	-15%	3%
CC[C@H]1C(=O)OC[C@H]1Cc1cncn1C	·	5%[21.5 µM]	·	10%	·
C=CCn1c(O)c(/C=N/NC(=O)CCCC)c(=O)[nH]c1=S	?	102%[59 µM]	79µM*	2%	18%
CCN(CC)c1ccc(N=Cc2c(O)n(-c3ccccc3)c(=O)[nH]c2=O)cc1	?	?	-5%	50µM*	20%
O=C(NCCc1ccc(Cl)cc1)c1ccc(CNc2c(N3CCOCC3)c(=O)c2=O)cc1	-1%	-2%	-7%	-8%	53%
COC(=O)C1=C(c2ccccc2OCc2ccccc2)C[C@@H]2CC[C@H]1N2C(=O)NCc1ccc(Cl)cc1	-5%	-6%[0.501 µM]	-15%	·	29%
CCOc1ccc(N2C(=O)NC(=O)/C(=C\c3cc(OC)c(OC)cc3[N+](=O)[O-])C2=O)cc1	?	18µM*	?	45µM*	-17%

High-throughput results as filed in PubChem.
